Source: PubChem
Rows were chosen to be rich in hits. Some 12% of all compounds tested hit in one or more screens of this group.
SARS PLP yeast: inhibitors of SARS-CoV papain-like protease in yeast | S. cerevisiae expressing SARS-CoV PLpro, growth rescue | Potency, µM (doses to about 32.9 µM), usual class: activators | 0.19% of 330,000 active; calls by dose curve; further: nearly all actives have a fitted effect of over 55% in size
Pf growth 96h: P. falciparum growth inhibition at 96 hours; Potency, µM (doses to about 28.7 µM), usual class: inhibitors; 6.9% of 320,000 active; P. falciparum luciferase reporter growth, 96 h
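Compounds incubated with erythrocytes infected by luciferase-expressing P. falciparum (2% hematocrit, 0.05% parasitemia final) for 96 hours, 37 C in 5% CO2. Growth inhibition scored as decreased luciferase luminescence.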
Pf growth 48h: inhibits P. falciparum growth in the first generation, 48 h; P. falciparum luciferase growth in erythrocytes, 48 h; Potency, µM (highest dose often 28.7 µM), hits mostly inhibitors; 5.9% of 310,000 active
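Here the parasites carry a stable luciferase gene and grow inside erythrocytes in Albumax-based RPMI medium with compound for one erythrocytic cycle. Activity is scored as loss of luminescent signal.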
Sm TGR inh: S. mansoni TGR enzyme inhibition; Q962Y6; purified TGR, DTNB reduction, TNB absorbance 405 nm; Potency, µM (top dose mostly 114 µM), usual class: inhibitors; 3% of 360,000 active; further: nearly all actives have a fitted effect of over 60% in size
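TGR 20 nM + NADPH 100 uM (dispensed conc.), cpd preinc 15 min RT; start with NADPH (500 uM addition) then DTNB (15 mM addition). Kinetic TNB absorbance, 405 nm filter. Four-parameter Hill fit across titration.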
A number is an active result; . = inactive; ? = inconclusive; / = no result given; [ ] = another dose, or the depositor's remark. Unless noted, the call rests on the fitted dose curve; in most records, active means well fitted curve in the direction sought with a large enough effect; inconclusive means small, poorly fitted or top-dose-only effect, or another doubt; inactive means no such curve, though single readings can be large; an effect the other way counts as inactive or inconclusive.

SMILES | SARS PLP yeast | Pf growth 96h | Pf growth 48h | Sm TGR inh
S=C(Nc1cccc(Cl)c1Cl)Nn1cnnc1 | . | 2.33µM | . | .
CC1Cc2c([nH]c3ccccc23)C2c3ccccc3CN12 (stereo not drawn) | . | . | . | 22.4µM
COc1ccc(C(C)=O)cc1COC(=O)CCNS(=O)(=O)c1ccc(C(C)=O)cc1 | ? | . | . | 10µM
COc1ccc(C2c3c(-c4cc(Cl)c(C)cc4O)n[nH]c3C(=O)N2Cc2cccnc2)cc1OC (stereo not drawn) | . | . | 3.29µM | .
COc1ccc(CCNC(=O)C2CCN(S(=O)(=O)c3cccc4cccnc34)CC2)cc1OC | . | 17µM | . | ?
Cc1cccc(-c2oc3ccccc3c2C#CCCO)c1 | . | . | . | 15.8µM
O=C(Nc1cccc(OCC(=O)N2CCOCC2)c1)c1cccc([N+](=O)[O-])c1 | . | 7.4µM | . | /
Cc1ccc(NNC(=O)c2ccno2)cc1C | . | . | . | 50µM
COCCNC(=S)N1CCN(c2nc(-c3ccc(Cl)cc3)cs2)CC1 | . | ? | . | .
Cn1cc(C(=O)CCl)c2ccccc21 | . | ? | ? | 3.5µM
COc1ccc(C2c3c(oc4c(C)cc(C)cc4c3=O)C(=O)N2Cc2cccnc2)cc1OC (stereo not drawn) | . | 9.28µM | . | .
CCCCn1c(O)c(C(C)=NCc2ccc(F)cc2)c(=O)[nH]c1=O | . | 6.57µM | . | .
CN(CC(=O)N1CCCc2c1c(=O)oc1ccc(O)cc21)Cc1ccccc1 | . | ? | 9.3µM | ?
CC(C)[C@H](NC(=O)c1ccccc1)C(=O)NC1=NCCS1 | . | / | / | /
CCc1nc(=O)c(-c2ccccc2)c(C)n1-c1ccccc1 | . | . | . | .
Oc1c(N=NC(=S)Nc2ccccc2F)c2ccccc2n1Cc1ccc(Cl)cc1 | . | . | 2.3µM | .
CCOC(=O)c1ccc(NC(=O)c2nc(SCc3ccccc3F)ncc2Cl)cc1 | / | / | / | .
CN(C)N1C(N)=C(C#N)C(c2ccc3c(c2)OCO3)C2=C1CC(C)(C)CC2=O (stereo not drawn) | . | ? | . | .
COc1cccc(N(C(=O)CNC(=O)c2ccco2)C(C(=O)NC2CCCCC2)c2ccncc2)c1 (stereo not drawn) | . | 9.3µM | . | .
COc1cccc(N/C(=N/C(=S)Nc2ccc(C)cc2C)Nc2nc(C)cc(C)n2)c1 | . | 3.3µM | 4.1µM | .
CCC(C(=O)Nc1ccc(C)cc1)c1ccccc1 (stereo not drawn) | . | . | .[5.75 µM] | .
CCOc1ccc(OCC(=O)Nc2ccccc2N2CCCC2)cc1 | . | 12µM | ? | .
CCCCC1CCC(C(=O)N2CC(=O)Nc3ccc(F)cc3C2c2ccc(F)cc2)CC1 (stereo not drawn) | / | / | / | .
Cc1ccc(C)c(OCC(=O)NNC(=O)C2CC2)c1 | . | . | . | .
COc1ccc(CCNC(=O)C2CCN(S(=O)(=O)c3c(C)noc3/C=C/c3ccc(C)cc3)CC2)cc1OC | / | / | / | .
SMILES | SARS PLP yeast | Pf growth 96h | Pf growth 48h | Sm TGR inh
O=C(O)c1ccc2c(c1)C1C=CCC1C(c1ccncc1)N2 (stereo not drawn) | . | . | . | 22.4µM
COc1cc2cc(C(=O)N3CCOCC3)cc(-c3ccc(C)cc3)c2cc1OC | . | 8.3µM | ? | .
Cc1ccc(F)c(CNC(=O)C2CCC(=O)N(CCCN3CCCC3=O)C2)c1F (stereo not drawn) | . | . | . | .
Cc1cccc(NC(=S)NCc2ccc(F)cc2)c1 | . | . | . | .
CCCC[C@]12Cc3cc(C#N)ccc3C(O1)c1c(cc(-c3ccccc3)oc1=O)O2 | .[6.58 µM] | ? | ? | ?
O=C(CSc1nnc(Cn2nnc3ccccc32)o1)N(Cc1ccc(Cl)cc1)c1ccccc1 | . | / | 10µM | .
CCOC(=O)c1ccc(NC(=O)Cn2nc(SC)c(S(=O)(=O)c3ccc(Cl)cc3)c2N)cc1 | / | / | / | .
COc1ccccc1CNC(=O)CCC(=O)N1CCOc2ccc(Cl)cc21 | . | ? | . | .
COC(=O)c1[nH]c2ccc(C)cc2c1NC(=O)CN1CCC(C)CC1 | . | ? | . | .
COc1ccccc1CNC(=O)CCCN1C(=O)COc2ccc(C)cc21 | . | 9.3µM | . | .
Cc1ccc(-n2nc(C(=O)N(C)c3ccc(C)c(C)c3)c3c4ccccc4n(C)c3c2=O)cc1 | / | / | / | .
CC(C)n1cc(/C=N/NC(=O)COc2cccc3cccnc23)c2ccccc21 | . | 8.3µM | ? | .
CCSc1nc2sc3c(c2c(=O)[nH]1)CCCC3 | . | . | . | .
Cc1ccc2c(c1)NC(=O)C(CC(=O)NCCCN1CCCCC1)O2 (stereo not drawn) | . | . | / | 100µM
CCC[C@@H](CN[C@@H](CNC)[C@H](C)CC)NCC1CCC(C(C)(C)C)CC1 (stereo partly drawn) | . | 3.29µM | ? | .
COc1ccc(C(C)=O)cc1COC(=O)CCCN1C(=O)c2ccccc2C1=O | . | . | . | 8.9µM
Cc1ccccc1C(=O)N1CCc2cc(-c3csc(NC(=O)CN4CCCC4)n3)ccc21 | . | . | 4.1µM | .
Nn1c(SCC(=O)Nc2ccccc2F)nnc1-c1cccs1 | . | . | . | .
Cc1n(Cc2ccccc2)c2ccccc2[n+]1Cc1ccccc1 | . | . | 1.31µM | .
Cc1ccc2oc(C(=O)Nc3ccc(S(=O)(=O)Nc4ncccn4)cc3)c(C)c2c1 | . | ? | . | .
COc1ccccc1CN1CCNC(=O)C1=O | / | / | / | .
CNC(=O)CCc1[nH]c2ccccc2c1Sc1ccccc1 | . | 5.22µM | ? | .
CCOc1ccc2ncc(S(=O)(=O)c3ccc(C)cc3)c(N3CCC4(CC3)OCCO4)c2c1 | . | 7.4µM | 12µM | .
COc1ccccc1CN1C[C@@H]2C[C@@H](C3=Cc4cc(Cl)ccc4OC3)N3CCC[C@@]23C1=O | . | 13µM | ? | .
Fc1ccccc1NC(=S)Nc1ccc(Br)cc1 | . | . | . | 50.1µM
O=C(c1ccc(Br)o1)N1CCN(c2ccccn2)CC1 | . | . | . | .
Cc1c(CCO)sc[n+]1CC(=O)OCCC12CC3CC(CC(C3)C1)C2 | . | 1µM | 5.2µM | .
